Most compounds without a hit are left out; they make up all but 5.4% or so of the library.
AHR act – AHR activators, primary screen, cell-based, luminescence, luciferase reporter, human; Aryl hydrocarbon receptor (Homo sapiens), P35869; AHR-responsive luciferase reporter cells; activation, % at 5 µM; hit rate 2.5% among 320,000; AID 2796, 2010; in the data active means activation above about 47%;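 further: 0% = vehicle wells and 100% = reference agonist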
HSF1 inhib – HSF1 inhibitors in luciferase reporter cells, primary screen, cell-based, NIH3T3, luminescence; NIH3T3-HGL HSE-luciferase, MG132-induced, luminescence 8 h; hits give low values; activity change, negative = inhibition, % at 7.5 µM (by protocol); hit rate 0.77% among 300,000;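 active means more than half of replicate wells show activity change below -50%, luminescence cut by over half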;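 further: luciferase reports HSF-1 transcriptional activity via heat shock element; 0% = median of DMSO wells and -100% = zero luminescence signal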
HSF-1 act – HSF-1 activators, primary screen, NIH3T3-HGL cells, MG132 stress, luminescence, single point; activation, % at 9 µM; AID 504408, 2011; hit rate 1.7% among 300,000; NIH3T3-HGL HSF-1 luciferase reporter, 8 h; 100% = twice DMSO control signal;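 active means mean replicate activation of at least 50% with a set share of replicates each reaching 50%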;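 further: 0% = median of the neutral control wells and 100% = twice that signal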
GAA850 FXN act – FXN promoter activators, primary screen, cell-based, luciferase luminescence, HEK293 lucGAA850. HEK293 lucGAA850 FXN promoter luciferase reporter, 24 h; percent of 10 µM SAHA response. activation, % at 6 µM. hit rate 0.56% among 360,000. AID 540364, 2011;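 active means activation above the average of all compounds screened plus 3 SD, cutoff fixed separately per campaign, cut at about 7.5% in these data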;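 further: 0% = DMSO wells and 100% = 10 µM SAHA wells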
NR0B1 inh – DAX1 (NR0B1) inhibitors, primary screen, cell-based, HEK293, Gal4-DAX1, luciferase luminescence. hit rate 0.99% among 340,000. AID 504766, 2011. HEK293 Gal4-DAX1 luciferase reporter. inhibition, % at 6.75 µM. Nuclear receptor subfamily 0 group B member 1 (Homo sapiens), P51843;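 active means inhibition above the mean over all tested compounds plus 3 SD, cut at about 4.2% in these data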;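 further: 0% = DAX1-transfected cells with DMSO and 100% = empty-vector control cells with DMSO; inhibition shows as a rise in luminescence from relieved DAX1 repression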
Target sequence (P51843 207-470 limits assumed): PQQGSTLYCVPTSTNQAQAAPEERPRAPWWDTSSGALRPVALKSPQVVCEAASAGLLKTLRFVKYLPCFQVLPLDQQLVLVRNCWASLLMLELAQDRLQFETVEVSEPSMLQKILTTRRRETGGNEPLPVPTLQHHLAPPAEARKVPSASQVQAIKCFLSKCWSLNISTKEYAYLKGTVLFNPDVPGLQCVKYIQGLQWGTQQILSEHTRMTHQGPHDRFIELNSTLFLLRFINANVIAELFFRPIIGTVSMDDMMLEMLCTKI
* = called active by the depositor; · = not tested or not shown.

SMILES	AHR act	HSF1 inhib	HSF-1 act	GAA850 FXN act	NR0B1 inh
CCN(CC(=O)Nc1c(F)cccc1F)C(=O)Cc1csc(-c2ccccc2)n1	1	-3	-7	1	0
COc1ccc(-n2cc(CNCCc3cscn3)c(-c3ccccc3Cl)n2)cc1	5	28	59*	·	·
Cc1ccc(C2(C)NC(=O)N(CC(=O)NNC(=O)c3ccccc3F)C2=O)cc1 (centres undefined)	0	·	·	0	0
CCN(CC)S(=O)(=O)c1ccc(N2CCOCC2)c(NC(=O)c2cc3ccccc3oc2=O)c1	-4	27	69*	1	0
Cc1ccccc1N=CC1=C(O)c2ccccc2C1=O	28	-9	-24	-3	-3
COc1cc(NS(=O)(=O)c2ccc(NC(=S)NC(=O)COc3ccccc3OC)cc2)nc(OC)n1	0	1	11	1	4.7*
Cc1ccc(S(=O)(=O)N2CCOCC2)cc1C(=O)NCC1CCCCC1	0	·	·	1	-1
Cc1ccccc1NC(=O)Nc1nc2ccc(S(C)(=O)=O)cc2s1	14	-2	-5	1	9.0*
Cc1ccc(NC(=O)c2cc(C(=O)Nc3ccc(C)cc3)n(C)n2)cc1	62*	-7	3	-1	3
O=C(O)c1ccc(NC2CC(=O)N(Cc3ccccc3)C2=O)cc1 (centres undefined)	5	-7	-7	3	1
Cc1ccc(-n2nc(C)c3c2OC(N)=C(C#N)C3c2ccccc2F)cc1 (centres undefined)	66*	-18	-17	-3	-2
Cc1nc(C)c(-c2csc(Nc3ncccc3C)n2)s1	6	34	61*	6	1
CC/C(C)=N/Oc1nc(C)cc(C)n1	-2	1	4	2	4
O=C(N/N=C/c1ccc(Br)s1)c1c[nH]c2ccccc12	146*	33	56*	4	0
COc1ccc(OC)c(NC(=O)CCc2nnc3ccc(N4CCC(C)CC4)nn23)c1	2	3	1	1	0
CCOC(=O)c1cc2c(=O)n3cccc(C)c3nc2n(CCOC)c1=NC(C)=O	1	-63*	-72	1	·
Cn1c(SCc2cccc(C(F)(F)F)c2)nnc1-c1ccco1	-3	9	59*	1	0
Cc1ccc2c(c1)N(CCCC(=O)NCCCN1CCCCC1)C(=O)CO2	0	4	-6	0	1
Cc1ccnc(NC(=O)c2cc3ccccc3oc2=O)c1	8	26	67*	5	3
CCc1ccc(-c2cn3c(n2)SCC3)cc1	-2	20	51*	2	1
COc1cccc(CNCc2ccccc2Br)c1OC	2	-1	7	1	0
COC(=O)c1ccc(/C=C/C(=O)OCC(=O)Nc2cc(C)on2)cc1	0	·	·	-1	1
O=C(Oc1ccccc1)N1CCN(C(=O)c2ccco2)CC1	·	4	0	4	1
Cc1ccc(-c2nnn(CC(=O)N3CCCCC3)n2)cc1	8	3	35	1	1
CN(C)c1cccc(C(=O)Nc2cccc(F)c2)c1	40	-3	-16	4	2
SMILES	AHR act	HSF1 inhib	HSF-1 act	GAA850 FXN act	NR0B1 inh
COC(=O)N/N=C1\CCCc2c(C)cc(C)cc21	7	1	-11	2	4.3*
CC1CCN(c2nc(/C=C/c3ccccc3)nc3ccccc23)CC1	72*	7	-7	2	1
CC1CCN(c2ccc(C(=O)NCc3ccco3)cc2[N+](=O)[O-])CC1	13	12	20	4	0
Cc1nnc(-c2cnn(C)c2N)n1Cc1ccccc1	29	-2	12	0	1
COc1ccccc1Nc1nc(-c2cccc([N+](=O)[O-])c2)cs1	79*	-2	14	3	1
O=C(N1CCOCC1)N1CCN(S(=O)(=O)c2ccc(F)cc2)CC1	0	-7	5	2	3
Cc1occc1C(=O)N/N=C/C(Br)=C/c1ccccc1	-3	207	314*	7	0
C=C1c2nc3ccccc3n2C=C(c2ccc(C)cc2)N1c1ccccc1	·	·	·	-3	1
O=C(/C=N/NC(=O)c1ccccc1Br)c1ccccc1	-1	12	59*	2	0
O=C(COC(=O)c1nc(Cl)ccc1Cl)c1ccccc1Cl	-2	-1	17	-2	-1
CCOC(=O)COn1c(=O)c(-c2cc3ccccc3o2)[n+]([O-])c2ccccc21	62*	22	41	3	1
CCOC(=O)c1cnc2c(cnn2C)c1NCCCn1ccnc1	59*	-7	-21	3	0
Cc1ccc(Nc2ccc(N3CCN(c4ccc([N+](=O)[O-])cc4)CC3)nn2)cc1	1	-17	8	0	4.5*
Cc1ccc(NC(=O)CSc2nnc(-c3cccnc3)o2)c(C)c1	3	24	44	1	4.4*
Cc1ccc(S(=O)(=O)N2CCCC2CNC(=O)C(=O)Nc2ccc(F)cc2F)cc1 (centres undefined)	-1	-4	-10	-1	-1
Cc1cc(Nc2ccc(Br)cc2F)n2nc(C)nc2n1	56*	-1	-3	-1	-1
COc1cc(C(=O)NNC(=O)c2nn(C)c(=O)c3ccccc23)cc(OC)c1OC	-1	·	·	-1	1
COc1c(S(=O)(=O)N2CCN(C)CC2)ccc(Cl)c1Cl	0	-3	3	1	1
C=CCNC(=O)c1c(C(F)(F)F)nn(C)c1Cl	3	-54*	-64	3	-1
COC1=CC(=O)C=C(OC)C1(O)CC(C)=O	·	·	·	-1	2
O=C(Nc1ccc(S(=O)(=O)N2CCOCC2)cc1)c1ccc(Cl)cc1Cl	-4	-67*	-74	2	0
O=[N+]([O-])c1ccccc1N/N=C/c1ccc2c(c1)OCO2	·	44	65*	5	2
COc1ccc(C(C)(C)C)cc1NC(=O)Nc1ccc2c(c1)OCO2	79*	-34	-39	-2	1
O=C1c2ccccc2C(=O)N1OS(=O)(=O)c1ccc(F)cc1	1	-4	7	0	-1
COc1cccc(C(=O)O/N=C(\N)c2ccccn2)c1	22	-87*	-89	-1	-3

From PubChem BioAssay
